Assay outcomes deposited in PubChem by National Center for Advancing Translational Sciences (NCATS).
Hits are enriched below; roughly 19% of the tested compounds scored in any of these assays.
ELG1 repair inh: inhibitors of ELG1-dependent DNA repair in HEK293T cells. 2.3% of 330,000 active. HEK293T ELG1-luciferase reporter, luminescence, 16 h; DNA damage induced by 5-fluorouridine. Potency, µM (highest dose often 46.1 µM), for the others: at the top dose activity change, negative = inhibition, hits mostly inhibitors. AID 504467; note: potency is the fitted concentration of half-maximal effect; nearly all actives have a fitted effect of over 55% in size
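HEK293T cells expressing luciferase-tagged ELG1 (2,000/well) received 5-Fluorouridine plus compound or DMSO for 16 hr at 37 °C. Luciferase was read by ONE-Glo luminescence after 30 min at room temperature.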
Giardia kill: Giardia lamblia killing. 0.15% of 340,000 active. activity change, % at 7.66 µM, hits read low. Giardia lamblia trophozoite viability; in the data active = activity change below about -80%; inconclusive = between about -30% and that limit;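 note: parasites exposed to compound for two days anaerobically before the ATP read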
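Trophozoite viability was measured as ATP-dependent luminescence, read 15-30 min after reagent addition. Before that, parasites at 100 cells/well were exposed to compounds for 48 h, anaerobically, at 37 deg C.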
TDP1 cell CPT: growth inhibition of DT40 Tdp1-/-;hTDP1 cells with camptothecin (screen for TDP1 inhibitors) | chicken DT40 Tdp1-/-;hTDP1 cells + 20 nM CPT, ATP luminescence, 48 h | Potency, µM (highest dose often 46.2 µM), for inactives: at the highest dose activity change, negative = growth inhibition, usual class: inhibitors | 12% of 420,000 active; note: potency is the fitted concentration of half-maximal effect; nearly all actives have a fitted effect of over 55% in size
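Chicken DT40 Tdp1-/- cells complemented with human TDP1, 400 cells/well, exposed to compounds plus 20 nM camptothecin for at least 48 h at 37 C; viability read as ATP content by CellTiter-Glo luminescence.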
IL-1B inflam inh: blocks inflammasome-driven IL-1 beta release | activity change, % at 57.5 µM | 4.7% of 360,000 active | THP-1 LPS/ATP IL-1B secretion, AlphaLISA, 16 h; active compounds read low; in the data active = activity change below about -50%; inconclusive = mostly about -30% to -49%
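THP-1 cells pretreated 1 hr with compounds (up to 57.5 uM final), then stimulated with LPS (250 ng/mL final) plus ATP (1.25 mM final); secreted IL-1B measured by AlphaLISA after 16 hr, decreased signal indicating inhibition.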
TDP1 inh: TDP1 (human) enzyme inhibition; 0.28% of 350,000 active; Potency, µM (top dose mostly 130 µM), without a hit: at the top dose activity change, negative = inhibition, hits mostly inhibitors; recombinant TDP1, AlphaScreen DNA substrate cleavage; Q9NUW8; AID 485290; note: potency is the fitted concentration of half-maximal effect; nearly all actives have a fitted effect of over 40% in size
Target sequence (Q9NUW8 whole entry, looked up): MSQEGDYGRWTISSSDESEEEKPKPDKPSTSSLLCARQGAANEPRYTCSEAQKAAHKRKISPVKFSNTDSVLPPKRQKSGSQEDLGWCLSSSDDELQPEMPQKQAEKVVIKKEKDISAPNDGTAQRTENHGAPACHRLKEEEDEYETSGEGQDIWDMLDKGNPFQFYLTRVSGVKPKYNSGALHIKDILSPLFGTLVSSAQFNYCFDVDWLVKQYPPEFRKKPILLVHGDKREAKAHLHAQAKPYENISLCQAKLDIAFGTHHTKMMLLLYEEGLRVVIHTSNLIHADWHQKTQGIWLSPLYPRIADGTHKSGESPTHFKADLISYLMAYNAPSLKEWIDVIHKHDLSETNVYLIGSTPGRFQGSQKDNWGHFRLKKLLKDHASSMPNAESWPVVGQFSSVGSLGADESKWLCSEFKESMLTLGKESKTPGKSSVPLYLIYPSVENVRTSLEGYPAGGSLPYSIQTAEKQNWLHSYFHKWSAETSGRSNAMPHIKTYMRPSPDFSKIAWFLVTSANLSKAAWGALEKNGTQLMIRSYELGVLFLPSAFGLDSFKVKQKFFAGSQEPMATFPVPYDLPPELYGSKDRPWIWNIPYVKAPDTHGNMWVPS
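Recombinant E. coli-expressed Tdp1 (1 nM) preincubated with compound 15 min at RT, then 5'-biotin/3'-phosphotyrosine-FITC DNA substrate (15 nM) added for 5 min. AlphaScreen beads (10 ug/ml) added, 10 min RT; tyrosine-FITC cleavage read as signal loss.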
TDP1 cell noCPT: qHTS for Inhibitors of human tyrosyl-DNA phosphodiesterase 1 (TDP1): qHTS in cells in absence of CPT | DT40 Tdp1-/- hTDP1 cells, no CPT, ATP luminescence, 48 h | Potency, µM (top dose mostly 46.2 µM), without a hit: at the top dose activity change, negative = growth inhibition, hits mostly inhibitors | 15% of 420,000 active | AID 686978, 2013; note: potency is the fitted concentration of half-maximal effect; nearly all actives have a fitted effect of over 55% in size
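Cells were dispensed at 400 per well, compounds added by pin tool, plates incubated ≥48 hr at 37 °C, then CellTiter-Glo added for 30 min at room temperature before luminescence reading. Line: DT40 Tdp1-/- complemented with hTDP1; camptothecin omitted.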
Active calls of the source: *; ? = inconclusive; / = no result shown; ! = a repeat was not active; [ ] = another dose, or the depositor's remark. Unless noted, calls come from the whole dose curve; as a rule, active = well fitted curve in the direction sought with a large enough effect; inconclusive = small, poorly fitted or top-dose-only effect, or another doubt; inactive = no such curve, though single readings can be large; an effect the other way counts as inactive or inconclusive. % is set by controls: 0 for no effect and ±100 for the full control effect.

SMILES	ELG1 repair inh	Giardia kill	TDP1 cell CPT	IL-1B inflam inh	TDP1 inh	TDP1 cell noCPT
O=S(=O)(c1ccc(Cl)cc1)c1cc(Cl)c(Cl)cc1Cl	/	/	/	/	-9.5%	/
COC(=O)C1=Nc2ccccc2/C1=C\c1c(O)n(-c2cc(OC)ccc2OC)c(=O)[nH]c1=O	-16.9%	14.2	-9.9%	-25.6	?	-14.2%
COC(=O)C(c1ccccc1)C1CCCCN1 (stereo not given)	/	/	-19.0%	/	17.2%	2.8%
CN1C(=O)CCS(=O)(=O)[C@H]1c1ccc(Cl)cc1	/	/	-6.9%	/	11.9%[56.1 µM]	2.0%
CC/C=C/CC(=O)N[C@@H](c1ccccc1)[C@@H](O)C(=O)O[C@H]1C[C@@]2(O)[C@@H](OC(=O)c3ccccc3)C3[C@](C)(C(=O)[C@H](OC(C)=O)C(=C1C)C2(C)C)[C@@H](O)C[C@H]1OC[C@@]31OC(C)=O (stereo not given in full)	?	1.0	0.0206µM*	15.0	/	0.184µM*
c1cncc(CNc2cc(-c3ccc4c(c3)OCO4)ncn2)c1	/	/	7.2%	/	-9.7%[56.1 µM]	?
Cc1cc(C=C2C(=O)N(C)C(=S)N(C)C2=O)c(C)n1-c1cccnc1	0.8%	23.2	?	-68.0*	0.6%	?
CC(C)c1ccc(NC(=O)C2CCN(S(=O)(=O)c3ccc(Br)s3)CC2)cc1	/	/	?	/	-2.1%[12.3 µM]	?
COc1ccc(-c2ccc(OC)c(OC)c2OC)cc1	/	2.6	14.6µM*	36.2	/	5.17µM*
O=C1CN=C(c2ccc(Br)cc2)c2c(sc3c2CCCC3)N1CCN1CCCCC1	?	13.4	10.3µM*	?	2.6%	5.8µM*
CN(C)C(=O)Oc1ccc2c(c1)O/C(=C\c1ccc(Cl)cc1)C2=O	?	61.5	-29.8%	-1.9	/	?
CCC(C(=O)Nc1ccccc1C(=O)OC)n1nc(C)c2c(C)n(-c3ccc(C)cc3)nc2c1=O (stereo not given)	/	/	7.31µM*	/	2.8%	11.6µM*
O=C(N/N=C/C1C(=O)NC(=S)N(c2ccccc2)C1=O)c1cc(Br)c(O)c(Br)c1 (stereo not given)	11.0%	4.9	16.4µM*	31.3	8.6%	?
CC[C@H](C)C(=O)O[C@H]1C[C@H](O)C=C2C=C[C@H](C)[C@H](CC[C@@H](O)C[C@@H](O)CC(=O)O)[C@H]21	/	/	?	/	5.1%	-26.7%
CCOC(=O)[C@]12Cc3cc(C)ccc3[C@H]1N(C)C(=O)c1cc(OC)ccc12	/	/	20.6µM*	-116.2*	/	23.1µM*
Cc1ccc(-n2c(/C=C/c3cccs3)nc3ccccc3c2=O)cc1C	/	/	?	/	10.4%	?
CCOC(=O)[C@]12Cc3cc(Cl)ccc3[C@H]1N(Cc1ccccc1)C(=O)c1cc(OC)ccc12	/	/	4.61µM*	-113.5*	/	5.8µM*
CCOC(=O)[C@]12Cc3c(cc(OC)c(OC)c3OC)[C@H]1N(C)C(=O)c1ccccc12	/	/	?	-54.8*	/	20.6µM*
Cn1c(SCC(=O)Nc2ccccc2F)nc2c([nH]c3ccccc32)c1=O	/	/	14.6µM*	/	2.2%	18.4µM*
CCOc1ccc(C(=O)N2CCC(c3noc(-c4ccc(S(=O)(=O)N5CCCC5)cc4)n3)CC2)cc1	/	/	?	/	4.7%	16.4µM*
O=C(O)COc1ccc(/C=C2/SC(=S)N(Cc3ccccc3)C2=O)cc1	?	-0.6	-3.4%	-4.7	/	-3.8%
CCN(CC)C(=O)c1cccc(-c2csc(C(C)(O)c3ccccc3)n2)c1 (stereo not given)	/	/	?	3.9	/	?
Cc1cccc(N2C(=O)NC(=O)/C(=C\c3cc(C)n(-c4sc5c(c4C#N)CCCC5)c3C)C2=O)c1C	?	4.8	?	-137.9*	-7.9%	?
NC(=O)Nc1ccc(C(=O)OCC(=O)Nc2ccc(Cl)cc2C(=O)c2ccccc2)cc1	20.6µM*	-2.6	-1.8%	24.9	4.5%	0.5%
C[C@]12CC[C@H]3[C@@H](CCC4=C(O)C(=O)CC[C@@H]43)[C@@H]1CC[C@@H]2OC(=O)CCC1CCCC1	/	/	-5.6%	/	/	-21.5%
SMILES	ELG1 repair inh	Giardia kill	TDP1 cell CPT	IL-1B inflam inh	TDP1 inh	TDP1 cell noCPT
CN1CCc2cc3c(cc2[C@@H]1O)OCO3	/	/	/	/	3.0%[56.1 µM]	/
O=C1c2ccccc2-c2cccc3cccc1c23	/	1.9	20.6µM*!	-17.0	12.4%[56.1 µM]	18.4µM*!
CCOC(=O)[C@]12Cc3cc(Cl)ccc3[C@H]1N(C(C)C)C(=O)c1ccccc12	/	/	2.59µM*	/	/	3.26µM*
CC(C)NC(C)C	/	/	1.7%	/	18.9%	-0.1%
Cc1ccc(-n2nc3c(N4CCC(C(=O)NCc5ccccc5Cl)CC4)nnc(C)c3c2C)cc1	/	/	14.6µM*	/	2.8%	5.8µM*
Cc1ccc2c(c1)C1CN(C)CCC1N2C(=O)c1cccs1 (stereo not given)	-1.2%	23.0	18.8%	-7.8	1.9%	-0.7%
CC(CCN1CC1)=NNC(=O)Nc1cccc2ccccc12	/	-20.4	7.31µM*	0.0	/	8.2µM*
CCN1C(=O)C(=Cc2ccc(C)s2)C(=O)N(CC)C1=S	?	27.4	?	-10.0	-5.3%	?
COc1cc(NCCCn2cnc(C(=O)Nc3ccc(C)c(C)c3)n2)cc(OC)c1OC	/	2.8	-22.1%	-18.1	/	?
Cc1c(CCNS(=O)(=O)c2ccccc2)sc2nc(-c3ccc(Cl)cc3)nn12	/	/	7.31µM*	/	2.6%	9.2µM*
CC[C@H](C)[C@H](NC(=O)CN)C(=O)N[C@@H](CC(C)C)C(=O)NCC(=O)N[C@@H](Cc1ccccc1)C(=O)N[C@H](C(=O)N[C@@H](Cc1ccccc1)C(=O)N[C@H](C(=O)N[C@@H](CC(C)C)C(=O)O)[C@@H](C)O)C(C)C	/	/	/	/	6.2%	/
COc1c2c(c(CC=C(C)C)c3oc(=O)c(-c4ccc(O)cc4)c(O)c13)OC(C)(C)C=C2	/	/	-4.1%	/	18.0%[56.1 µM]	-22.5%
CCCCn1c(=O)c(C=Nc2cc([N+](=O)[O-])ccc2OC)c(O)n(CCCCl)c1=O	20.6µM*	-5.5	-22.4%	-2.4	7.9%	-29.1%
CN1C2CCC1CC(OC(=O)C1CCC(C(=O)OC3CC4CCC(C3)N4C)(c3ccccc3)c3ccccc31)C2 (stereo not given)	/	/	-8.6%[9.04 µM]	/	5.6%	-9.7%[9.04 µM]
O=C(c1ccco1)c1cn(Cc2ccccc2Cl)c2ccccc12	8.4%	0.8	17.8µM*	-16.4	4.7%	?
CN(CC(=O)O)C(=O)[C@H](Cc1ccccc1)NC(=O)[C@@H](CCCN=C(N)N)NC(=O)[C@@H](N)Cc1ccc(O)cc1	/	/	/	/	5.6%	/
CN(C)CCc1c[nH]c2ccccc12	/	/	-21.5%[166 µM]	/	/	-23.5%[166 µM]
COc1ccc(-c2[nH]ncc2CNC(C)Cc2ccsc2)c(F)c1 (stereo not given)	5.3%	-7.1	?	-2.1	/	?
